Many of the other results were omitted from the sample, so hits are more common in it than they were.
VDR inhibitor: inhibitors of human vitamin D receptor. 400,000 tested, 0.93% active. Potency, µM, inactives show max response, negative = inhibition, usual class: inhibitors. VDR-SRC2-3 peptide fluorescence polarization, 2 h; note: % is set by controls: 0 for no effect and ±100 for the full control effect
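Measured by FP: displacement of SRC2-3 coactivator peptide from VDR by library compounds, following a two-hour ambient incubation.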
12-LOX inh: ALOX12 (human) lipoxygenase inhibition | P18054 | 580,000 tested, 1.1% active | Potency, µM (highest dose often 108 µM), for the others: at the top dose activity change, negative = inhibition, usual class: inhibitors | AID 1671190 | purified 12hLO, xylenol orange hydroperoxide absorbance; note: % is set by controls: 0 for no effect and ±100 for the full control effect
Target sequence (P18054 whole entry, looked up): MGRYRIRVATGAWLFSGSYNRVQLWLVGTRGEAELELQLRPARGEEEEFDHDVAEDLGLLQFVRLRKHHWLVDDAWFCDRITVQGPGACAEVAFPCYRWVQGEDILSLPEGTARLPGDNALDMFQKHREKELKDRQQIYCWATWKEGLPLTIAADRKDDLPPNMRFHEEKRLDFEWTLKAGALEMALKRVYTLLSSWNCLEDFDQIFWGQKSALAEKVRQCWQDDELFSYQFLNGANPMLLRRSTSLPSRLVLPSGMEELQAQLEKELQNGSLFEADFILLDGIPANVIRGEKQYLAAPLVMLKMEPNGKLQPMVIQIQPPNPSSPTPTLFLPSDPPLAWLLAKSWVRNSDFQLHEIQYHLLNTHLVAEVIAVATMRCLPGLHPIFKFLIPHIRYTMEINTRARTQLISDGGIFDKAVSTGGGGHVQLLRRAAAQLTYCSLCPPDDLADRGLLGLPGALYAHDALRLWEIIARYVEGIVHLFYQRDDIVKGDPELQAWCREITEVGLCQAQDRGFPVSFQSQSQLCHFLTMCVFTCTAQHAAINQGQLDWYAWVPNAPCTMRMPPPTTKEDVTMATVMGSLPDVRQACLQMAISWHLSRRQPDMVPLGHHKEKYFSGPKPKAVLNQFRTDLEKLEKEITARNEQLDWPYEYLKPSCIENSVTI
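Hydroperoxide product was detected by ferrous iron/xylenol orange as the 573 to 405 nm absorbance ratio. Arachidonic acid at 40 uM (final) was turned over for 30 min at room temperature by 150 nM human 12hLO, pH 7.0 Hepes buffer, after 15 min compound preincubation.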
Sfp PPTase inh: Sfp phosphopantetheinyl transferase inhibition. Potency, µM, for inactives: largest response in the series, negative = inhibition, actives largely listed as inhibitors. 310,000 tested, 3.5% active. Q9F4F7. Biochemical Sfp PPTase activity, qHTS;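 note: the enzyme is Sfp with the accession as filed and its product quenches rhodamine fluorescence; 0% = enzyme reaction without inhibitor and -100% = no enzyme wells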
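Compounds were incubated with enzyme (final 15 nM) for 15 min at room temperature before substrate addition started the reaction. Fluorescence at 525 nm excitation, 598 nm emission was recorded immediately and after 30 minutes.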
G9a inh: blocks human histone lysine methyltransferase G9a. 350,000 tested, 8.8% active. AID 504332. Potency, µM (highest dose often 102 µM), for inactives: at the top dose activity, negative = inhibition, usual class: inhibitors. G9a H3K9 monomethylation, AlphaScreen, 2 h. Q96KQ7; note: % is set by controls: 0 for no effect and ±100 for the full control effect; nearly all actives have a fitted effect of over 75% in size
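Enzyme 20 nM + cpd, 15 min RT; add b-H3K9 pep 500 nM / SAM 20 uM; 2 h RT; anti-H3K9me1 Ab 0.5 ug/mL + SA donor / anti-rabbit acceptor beads 20 ug/mL each, 10 min; AlphaScreen read.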
GRP78 ERSR act: induces the endoplasmic reticulum stress response in human glioma cells. Potency, µM, without a hit: top-dose activation, actives largely listed as activators. 420,000 tested, 0.02% active. U87-MG GRP78 promoter luciferase reporter, 16 h; note: series mostly up to about 76 µM; % of control where 0% means no effect; nearly all actives have a fitted effect of over 35% in size
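ERSR induction read as luciferase luminescence (Bright-Glo, 10 min at room temperature) in stably transfected human U87-MG glioma cells exposed to compounds for 16 h, using GRP78 as sensor.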
* marks the source's active call; other numbers are inactive results; ? = inconclusive; nt = not tested or not shown; [ ] = remark or other dose. Calls come from the whole dose curve; as a rule, active = well fitted curve in the direction sought with a large enough effect; inconclusive = small, poorly fitted or top-dose-only effect, or another doubt; inactive = no such curve, though single readings can be large; an effect the other way counts as inactive or inconclusive. Potency is the fitted concentration of half-maximal effect.

SMILES | VDR inhibitor | 12-LOX inh | Sfp PPTase inh | G9a inh | GRP78 ERSR act
COc1ccc2nc(C)c(C(=O)NCc3cccnc3-n3cccn3)cc2c1 | nt | -22.0% | nt | nt | nt
CCOC(=O)c1nn(-c2ccc(OC)cc2)c(=O)c2c(N)scc12 | 17.8µM* | ? | 10µM* | 1.12µM* | -6.2%
S=C(c1ccc(-c2ccccc2Cl)o1)N1CCOCC1 | -62.4% | nt | 14.1µM* | ? | 5.6%
CC(Sc1ccc2ccccc2n1)C(=O)NC1CC1 (stereo not drawn) | nt | -0.2% | nt | nt | nt
Cc1ccc(/C=N/n2c(-c3ccncc3)n[nH]c2=S)cc1 | -1.5% | ? | ? | 1.41µM* | -0.7%
COc1ccc(C2=C(N3CCN(c4cccc(C)c4)C(C)C3)c3ccccc3C2=O)cc1 (stereo not drawn) | 3.9% | ? | nt | 5.01µM* | -1.7%
CCCc1cc(=O)oc2cc(OCC(=O)NCc3ccncc3)c(Cl)cc12 | nt | -1.8% | nt | nt | nt
CCc1ccc(C2c3[nH]c4ccccc4c3CCN2C(=O)c2cc(C)nn2C)cc1 (stereo not drawn) | 1.0% | -18.2% | -6.1% | 15.8µM* | -2.5%
CCc1c(C(C)S(=O)(=O)c2ccc(C)cc2)[nH]c(=O)n1-c1ccc(OC(F)(F)F)cc1 (stereo not drawn) | -16.7% | ? | 0.3% | 10µM* | -2.2%
O=C(COC(=O)C1(c2ccccc2F)CCCC1)N1CCN(C(=O)c2ccco2)CC1 | 0.5% | 6.4% | 2.3% | 50.1µM* | -1.2%
CS(=O)(=O)Nc1cc(NC(=O)c2cc(-c3ccco3)on2)ccc1F | nt | -25.3% | nt | nt | nt
CCOc1cc(C=NNC(=O)c2cccc(S(=O)(=O)N3CCCC3)c2)ccc1O | -14.3% | 12.9% | nt | nt | -3.5%
COc1ccc(/C=C\C(=O)CC(O)(c2ccccc2)C(F)(F)F)cc1 (stereo not drawn) | 50.1µM* | -4.9% | -16.1% | -6.1% | -1.5%
Cn1c(SCc2ccccc2)nc2c1c(=O)[nH]c(=O)n2C | -9.7% | ? | 7.4% | -20.2% | -5.6%
CC(=O)c1cccc(OCc2cccc(C(N)=O)c2)c1 | nt | 15.6% | nt | nt | nt
C1=C(c2ccc(-c3ccccc3)cc2)Nc2ncnn2C1c1ccco1 (stereo not drawn) | 1.4% | 2.9% | ? | 31.6µM* | 7.8%
Cc1c(C(=O)NCC2COc3ccccc3O2)oc2ccc(S(=O)(=O)N3CC(C)CC(C)C3)cc12 (stereo not drawn) | -1.1% | 21.9% | -17.2% | -46.6%[2.33 µM] | -2.7%
COc1cccc(CC(=O)N2CCC3(CC2)NC(=O)N(c2cccc(F)c2)N3)c1 | nt | 5.01µM* | nt | nt | nt
Cc1ccc(-c2[nH]c3ccccc3c2C(C[N+](=O)[O-])c2ccco2)cc1 (stereo not drawn) | -3.9% | 283.9% | 20.4% | ? | -6.8%
CSc1ccccc1NC(=O)c1ccc([N+](=O)[O-])cc1 | ? | ? | 56.2µM* | 31.6µM* | 0.3%
NC(=O)NC(=O)COC(=O)c1ccc(F)cc1F | nt | 26.8% | nt | nt | nt
COc1ccccc1NS(=O)(=O)c1cc(N)ccc1N1CCCCC1 | -15.5% | ? | 11.2µM* | 3.98µM* | 2.1%
Cc1ccsc1CN1CCC(Oc2cc(Cl)ccc2C(=O)N2CCCCC2)CC1 | nt | 53.2% | nt | nt | nt
O=C(NCC1COc2ccccc2O1)c1cc(S(=O)(=O)N2CCOCC2)c(Cl)cc1Cl (stereo not drawn) | -0.4% | ? | nt | 31.6µM* | -0.4%
O=C(Nc1ncccc1O)c1cccc(S(=O)(=O)N2CCN(c3ccc(F)cc3)CC2)c1 | -1.8% | 0.8% | nt | 79.4µM* | -1.4%
SMILES | VDR inhibitor | 12-LOX inh | Sfp PPTase inh | G9a inh | GRP78 ERSR act
Cc1cc(NC(=O)CSc2nnnn2-c2ccc(C)c(C)c2)no1 | 7.9% | -6.7% | 4.8% | nt | -3.9%
Cc1cccc(N2C(=O)CC(SC(=Nc3ccccc3)Nc3ccccc3)C2=O)c1 (stereo not drawn) | 7.7% | 322.3% | 8.1% | 8.9%[59 µM] | -2.6%
COC(=O)C1=C(CSc2nc3c(cc2C#N)CN(C)CC3)OC(N)=C(C#N)C1c1ccccc1F (stereo not drawn) | 9.6% | nt | 22.4µM* | 14.1µM* | 1.7%
O=C(COc1ccccc1Cl)N1CCCC(O)(CN2CCCC2)C1 (stereo not drawn) | nt | 94.3% | nt | nt | nt
Cc1nc2ccc(C(=O)NCCCOC(C)C)cc2nc1C | nt | 15.3% | nt | nt | nt
O=C(CNCc1cccs1)NC12CC3CC(CC(C3)C1)C2 | -17.8% | -1.0% | -10.1% | 12.6µM* | -0.3%
Cc1cccc(/C=N/n2c(C3CCCCC3)n[nH]c2=S)c1 | ? | nt | 79.4µM* | 2.51µM* | -7.8%

Source: PubChem (National Center for Advancing Translational Sciences (NCATS))
